In PubChem BioAssay (NCI) one finds growth inhibition data, which are given here for 10 compounds.

Experiment [1] can be described thus: NCI Yeast Anticancer Drug Screen. Data for the rad50 strain (AID 155).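 Also: 0% = growth of vehicle-only cultures of the same strain.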 To be noted: S. cerevisiae rad50 strain growth inhibition, stronger effect = higher value. Summed up: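 Yeast carrying a defined DNA repair defect were exposed to test compounds, and growth was compared with vehicle-treated controls to give percent inhibition.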
Experiment [2] in a line: NCI Yeast Anticancer Drug Screen. Data for the mec2-1 strain (AID 157). Conditions: S. cerevisiae mec2-1 strain, stronger effect = higher value. Summed up: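 Vehicle-treated cultures served as reference for growth inhibition of compound-exposed mec2-1 yeast.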
A short description of experiment [3]: NCI Yeast Anticancer Drug Screen. Data for the sgs1 mgt1 strain (AID 161).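 Also: 0% = growth of cultures given vehicle only.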 Conditions: S. cerevisiae sgs1 mgt1 strain, stronger effect = higher value. The essentials: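 Genetically altered yeast, compound exposure, growth inhibition relative to vehicle.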
Experiment [4] is described as follows: NCI Yeast Anticancer Drug Screen. Data for the cln2 rad14 strain (AID 165).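 Also: 0% = growth equal to vehicle treated cultures.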 Conditions: S. cerevisiae cln2 rad14 strain, stronger effect = higher value. Summed up: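 Each compound was tested on cln2 rad14 yeast. Inhibition of growth was calculated against vehicle-exposed controls.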
Experiment [5] can be described thus: NCI Yeast Anticancer Drug Screen. Data for the bub3 strain (AID 167). To be noted: S. cerevisiae bub3 mutant strain, stronger effect = higher value. Summed up:
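Compounds were applied to a genetically altered yeast strain carrying a cell-cycle control defect. Growth inhibition was scored against vehicle-treated controls.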

The nature of experiment [6]: NCI Yeast Anticancer Drug Screen. Data for the mlh1 rad18 strain (AID 175). Conditions: S. cerevisiae mlh1 rad18 strain growth inhibition, stronger effect = higher value. The essentials:
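Vehicle-treated cultures served as the reference for growth inhibition in a yeast strain carrying DNA damage repair alterations exposed to each compound.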

Setting [7] is: at 5.0 µM (retest, dose inferred, filed as 0.5).
Where [8] appears, read: at 50.0 µM (retest, dose inferred, filed as 5.0).

This is part of a sample that, as a whole, favours compounds with a hit. Of some 79,000 tested, about 15% had one in any assay. Unmarked numbers belong to inactive results. Activity calls are given as the source filed them. Rule as the data show it: active = growth inhibition above about 70%; inactive = the rest.

For `Cc1nc(Sc2nc3ccc([N+](=O)[O-])cc3s2)sc1C`, the growth inhibition was -8% in experiment [1] (setting [7]); 86% (active) in experiment [1] (setting [8]); 88.2% (active) in experiment [1] (at 50.0 µM); -12% in experiment [2] (setting [7]); 90% (active) in experiment [2] (setting [8]); 86.5% (active) in experiment [2] (at 50.0 µM). Moreover, the growth inhibition in experiment [3] (setting [7]) is -2%; in experiment [3] (setting [8]), 92% (active); in experiment [3] (at 50.0 µM), 84.1% (active); in experiment [4] (setting [7]), -9%; in experiment [4] (setting [8]), 85% (active); in experiment [4] (at 50.0 µM), 46%. In addition, the growth inhibition in experiment [5] (setting [7]) was -12%; in experiment [5] (setting [8]), 88% (active); in experiment [5] (at 50.0 µM) it was 57.3%; in experiment [6] (setting [7]), -13%; in experiment [6] (setting [8]), 90% (active); in experiment [6] (at 50.0 µM) it was 93.6% (active).

In the case of `CC1=C(C2=C(C)C(=O)C(=O)c3cc(C)ccc32)c2ccc(C)cc2C(=O)C1=O`, the growth inhibition in experiment [1] (setting [7]) is 89% (active); in experiment [1] (setting [8]), 98% (active); in experiment [1] (at 50.0 µM), 86.7% (active); in experiment [2] (setting [7]), 95% (active); in experiment [2] (setting [8]), 99% (active); in experiment [2] (at 50.0 µM), 91.5% (active). Further, the growth inhibition in experiment [3] (setting [7]) is 98% (active); in experiment [3] (setting [8]), 99% (active); in experiment [3] (at 50.0 µM), 91.8% (active); in experiment [4] (setting [7]), 71% (active); in experiment [4] (setting [8]) it was 98% (active); in experiment [4] (at 50.0 µM) it was 89.8% (active). The growth inhibition in experiment [5] (setting [7]) was 98% (active); in experiment [5] (setting [8]), 99% (active); in experiment [5] (at 50.0 µM) it was 90.9% (active); in experiment [6] (setting [7]) it was 97% (active); in experiment [6] (setting [8]), 99% (active); in experiment [6] (at 50.0 µM), 91% (active).

Regarding `O=C(O)c1cccc2cccc(-c3c4ccc(=O)c(O)c-4oc4c(O)c(O)ccc34)c12`, the growth inhibition in experiment [1] (setting [7]) is 86% (active); in experiment [1] (setting [8]) it was 96% (active); in experiment [1] (at 50.0 µM), 87% (active); in experiment [2] (setting [7]) it was 84% (active); in experiment [2] (setting [8]), 97% (active); in experiment [2] (at 50.0 µM) it was 90% (active). The growth inhibition was 93% (active) in experiment [3] (setting [7]); 98% (active) in experiment [3] (setting [8]); 90% (active) in experiment [3] (at 50.0 µM); 62% in experiment [4] (setting [7]); 97% (active) in experiment [4] (setting [8]); 89% (active) in experiment [4] (at 50.0 µM). In addition, the growth inhibition in experiment [5] (setting [7]) is 93% (active); in experiment [5] (setting [8]), 97% (active); in experiment [5] (at 50.0 µM) it was 87.5% (active); in experiment [6] (setting [7]), 96% (active); in experiment [6] (setting [8]) it was 95% (active); in experiment [6] (at 50.0 µM), 85.7% (active).

With `CCOC(=O)C1=NN(c2ccccc2)C(=O)/C1=C\N1C(=O)/C(=C/c2cccc(O)c2)SC1=S`, the growth inhibition in experiment [1] (setting [7]) is -9%; in experiment [1] (setting [8]), 11%; in experiment [1] (at 50.0 µM), 6.8%; in experiment [2] (setting [7]), -16%; in experiment [2] (setting [8]), 17%; in experiment [2] (at 50.0 µM), 1.9%. Besides, the growth inhibition is -2% in experiment [3] (setting [7]); 9% in experiment [3] (setting [8]); 3.45% in experiment [3] (at 50.0 µM); -13% in experiment [4] (setting [7]); -13% in experiment [4] (setting [8]); 60.5% in experiment [4] (at 50.0 µM). The growth inhibition is 4% in experiment [5] (setting [7]); 12% in experiment [5] (setting [8]); 3.45% in experiment [5] (at 50.0 µM); 0% in experiment [6] (setting [7]); 10% in experiment [6] (setting [8]); -4.9% in experiment [6] (at 50.0 µM).

Consider `Clc1ccc(-n2ncc3c(NCCCN4CCOCC4)ncnc32)cc1`, for which the growth inhibition in experiment [1] (setting [7]) is 3%; in experiment [1] (setting [8]) it was 82% (active); in experiment [1] (at 50.0 µM) it was 56%; in experiment [2] (setting [7]), 6%; in experiment [2] (setting [8]), 70% (active); in experiment [2] (at 50.0 µM), 62.1%. Moreover, the growth inhibition in experiment [3] (setting [7]) was 1%; in experiment [3] (setting [8]), 81% (active); in experiment [3] (at 50.0 µM), 82.8% (active); in experiment [4] (setting [7]) it was 19%; in experiment [4] (setting [8]), 62%; in experiment [4] (at 50.0 µM), 35.4%. Also, the growth inhibition in experiment [5] (setting [7]) was 16%; in experiment [5] (setting [8]) it was 77% (active); in experiment [5] (at 50.0 µM) it was 47.4%; in experiment [6] (setting [7]) it was 9%; in experiment [6] (setting [8]), 79% (active); in experiment [6] (at 50.0 µM), 75.6% (active).

As to `c1ccc2sc(SSN3CC4CCC(CC4)C3)nc2c1`, the growth inhibition is 37% in experiment [1] (setting [7]); 91% (active) in experiment [1] (setting [8]); 56.6% in experiment [1] (at 50.0 µM); 19% in experiment [2] (setting [7]); 93% (active) in experiment [2] (setting [8]); 80.8% (active) in experiment [2] (at 50.0 µM). In addition, the growth inhibition in experiment [3] (setting [7]) is 75% (active); in experiment [3] (setting [8]) it was 97% (active); in experiment [3] (at 50.0 µM), 86.4% (active); in experiment [4] (setting [7]), 38%; in experiment [4] (setting [8]), 89% (active); in experiment [4] (at 50.0 µM), 21.6%. The growth inhibition in experiment [5] (setting [7]) is 55%; in experiment [5] (setting [8]) it was 96% (active); in experiment [5] (at 50.0 µM), 83.7% (active); in experiment [6] (setting [7]), 19%; in experiment [6] (setting [8]), 89% (active); in experiment [6] (at 50.0 µM) it was 80.7% (active).

For `CC1=CC(=NC(=O)CBr)C=C/C1=N\S(=O)(=O)c1ccccc1`, the growth inhibition in experiment [1] (setting [7]) was 65%; in experiment [1] (setting [8]), 99% (active); in experiment [1] (at 50.0 µM), 56.5%; in experiment [2] (setting [7]) it was 44%; in experiment [2] (setting [8]), 100% (active); in experiment [2] (at 50.0 µM) it was 33.2%. Besides, the growth inhibition was 46% in experiment [3] (setting [7]); 100% (active) in experiment [3] (setting [8]); 55% in experiment [3] (at 50.0 µM); 42% in experiment [4] (setting [7]); 81% (active) in experiment [4] (setting [8]); 28.3% in experiment [4] (at 50.0 µM). Further, the growth inhibition in experiment [5] (setting [7]) is 46%; in experiment [5] (setting [8]) it was 97% (active); in experiment [5] (at 50.0 µM) it was 84.5% (active); in experiment [6] (setting [7]), 55%; in experiment [6] (setting [8]), 99% (active); in experiment [6] (at 50.0 µM), 56.1%.

On to `CCCCCCCCCCCCN1C(C)=CS/C1=C\C=C\c1scc(C)[n+]1CCCCCCCCCCCC`, for which the growth inhibition is 9% in experiment [1] (setting [7]); 94% (active) in experiment [1] (setting [8]); 88% (active) in experiment [1] (at 50.0 µM); -4% in experiment [2] (setting [7]); 97% (active) in experiment [2] (setting [8]); 89.2% (active) in experiment [2] (at 50.0 µM). In addition, the growth inhibition in experiment [3] (setting [7]) was 18%; in experiment [3] (setting [8]), 96% (active); in experiment [3] (at 50.0 µM), 84.7% (active); in experiment [4] (setting [7]), 4%; in experiment [4] (setting [8]), 91% (active); in experiment [4] (at 50.0 µM), 85% (active). Also, the growth inhibition was 23% in experiment [5] (setting [7]); 95% (active) in experiment [5] (setting [8]); 85% (active) in experiment [5] (at 50.0 µM); 1% in experiment [6] (setting [7]); 93% (active) in experiment [6] (setting [8]); 83% (active) in experiment [6] (at 50.0 µM).

For `COc1ccc2nc3cc(Cl)ccc3c(NCCCCCN3CCCCC3)c2c1`, the growth inhibition is -3% in experiment [1] (setting [7]); 70% (active) in experiment [1] (setting [8]); 77.6% (active) in experiment [1] (at 50.0 µM); -3% in experiment [2] (setting [7]); 31% in experiment [2] (setting [8]); 39% in experiment [2] (at 50.0 µM). The growth inhibition is -7% in experiment [3] (setting [7]); 26% in experiment [3] (setting [8]); 47.1% in experiment [3] (at 50.0 µM); 1% in experiment [4] (setting [7]); 45% in experiment [4] (setting [8]); 63% in experiment [4] (at 50.0 µM). Besides, the growth inhibition in experiment [5] (setting [7]) was -4%; in experiment [5] (setting [8]) it was 4%; in experiment [5] (at 50.0 µM), 59.4%; in experiment [6] (setting [7]), 0%; in experiment [6] (setting [8]), 47%; in experiment [6] (at 50.0 µM) it was 59.9%.

`CN=C(N)N/N=C(\C)c1ccc2c(c1)Cc1ccccc1-2`: the growth inhibition was 32% in experiment [1] (setting [7]); 98% (active) in experiment [1] (setting [8]); 77.5% (active) in experiment [1] (at 50.0 µM); 19% in experiment [2] (setting [7]); 99% (active) in experiment [2] (setting [8]); 59.9% in experiment [2] (at 50.0 µM). Further, the growth inhibition was 51% in experiment [3] (setting [7]); 96% (active) in experiment [3] (setting [8]); 84.2% (active) in experiment [3] (at 50.0 µM); 42% in experiment [4] (setting [7]); 86% (active) in experiment [4] (setting [8]); 52.8% in experiment [4] (at 50.0 µM). Further, the growth inhibition was 48% in experiment [5] (setting [7]); 95% (active) in experiment [5] (setting [8]); 81.5% (active) in experiment [5] (at 50.0 µM); 26% in experiment [6] (setting [7]); 96% (active) in experiment [6] (setting [8]); 92.7% (active) in experiment [6] (at 50.0 µM).
